Screening data deposited in PubChem BioAssay by National Center for Advancing Translational Sciences (NCATS).
PINK1 expr mod: PINK1 expression modulation; AID 624263; 410,000 compounds, 0.2% hits; PINK1 immunofluorescence, high-content cytometry, 24 h; Potency, µM (doses to about 76.6 µM), for the others: at the highest dose activation (PINK1 increase), hits mostly activators; active = well fitted activation curve with a large enough effect; inconclusive = small, poorly fitted or top-dose-only effect; cell line not stated here; note: potency is the fitted concentration of half-maximal effect; % of control where 0% means no effect; nearly all actives have a fitted effect of over 65% in size
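PINK1 protein, normally rapidly degraded, was detected by immunofluorescence after 24 hour compound treatment of a stable cell line. Titration data (5 concentrations) came from laser-scanning cytometry, with CCCP-treated wells as controls.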
Mm-Cpn inhibitor: M. maripaludis TRiC chaperonin inhibition | 330,000 compounds, 0.031% hits | Potency, µM (doses to about 76.9 µM), without a hit: at the highest dose activity, negative = inhibition, usual class: inhibitors | purified Mm-Cpn ATPase, ADP Transcreener TR-FRET; note: potency is the fitted concentration of half-maximal effect; % is set by controls: 0 for no effect and ±100 for the full control effect; nearly all actives have a fitted effect of over 80% in size
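Eu-cryptate anti-ADP/ADP-d2 competition gives a ratio inversely related to ADP. Enzyme at 25 nM was pre-exposed to compound for 10 min, then given 10 uM ATP for 30 min, 37°C throughout.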
p53 reactivation: restores transcriptional activity of mutant p53; H1299 p53-A138V BP100-luciferase reporter, luminescence, 24 h; Potency, µM (top dose mostly 92.2 µM), for inactives: at the highest dose activity change, positive = activation, hits mostly activators; 320,000 compounds, 0.063% hits; AID 504706; note: potency is the fitted concentration of half-maximal effect; % of control where 0% means no effect; nearly all actives have a fitted effect of over 45% in size
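p53-null H1299 cells stably carrying temperature-sensitive p53-A138V and a BP100-luciferase reporter were pinned with compounds (4-point, 1:5 series) and held 24 hrs at 37 deg C. Luminescence was read 10 min after detection reagent.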
ASM inhibitor: inhibitors of human secretory acid sphingomyelinase. P17405. placental ASM, HMU-PC fluorogenic substrate, 60 min. Potency, µM (top dose mostly 57.5 µM), inactives show top-dose activity change, negative = inhibition, actives largely listed as inhibitors. 340,000 compounds, 0.006% hits. AID 504937; note: potency is the fitted concentration of half-maximal effect
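Human placenta-derived ASM preincubated with compound 10 min at room temperature, then reacted with 9 uM (final) fluorogenic HMU-PC substrate for 60 min at 37 C. Stop solution raises pH to 10; fluorescence read at Ex 386/Em 447 nm.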
CCT modulator: cytosolic chaperonin activity modulation; purified chaperonin ATPase assay, HTRF ADP detection, 30 min; activity change, % (no concentration beside the values), hits read low; 360,000 compounds, 0.3% hits; in the data active = activity change below about -30%; note: % is set by controls: 0 for no effect and ±100 for the full control effect
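TRiC (40 or 20 nM final, by batch activity) in 30 mM Tris pH 7.4, 100 mM KCl, 5 mM MgCl2, 1 mM DTT was treated with compound at 76 uM single dose, then 10 uM ATP, 30 min at 37 °C. ADP was read by HTRF Transcreener.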
ALOX12 inh: blocks human arachidonate 12S-lipoxygenase. 580,000 compounds, 1.1% hits. Potency, µM (doses to about 108 µM), for the others: top-dose activity change, negative = inhibition, most hits filed as inhibitors. purified 12hLO, xylenol orange hydroperoxide absorbance; note: potency is the fitted concentration of half-maximal effect; % is set by controls: 0 for no effect and ±100 for the full control effect
Target sequence (P18054 whole entry, looked up): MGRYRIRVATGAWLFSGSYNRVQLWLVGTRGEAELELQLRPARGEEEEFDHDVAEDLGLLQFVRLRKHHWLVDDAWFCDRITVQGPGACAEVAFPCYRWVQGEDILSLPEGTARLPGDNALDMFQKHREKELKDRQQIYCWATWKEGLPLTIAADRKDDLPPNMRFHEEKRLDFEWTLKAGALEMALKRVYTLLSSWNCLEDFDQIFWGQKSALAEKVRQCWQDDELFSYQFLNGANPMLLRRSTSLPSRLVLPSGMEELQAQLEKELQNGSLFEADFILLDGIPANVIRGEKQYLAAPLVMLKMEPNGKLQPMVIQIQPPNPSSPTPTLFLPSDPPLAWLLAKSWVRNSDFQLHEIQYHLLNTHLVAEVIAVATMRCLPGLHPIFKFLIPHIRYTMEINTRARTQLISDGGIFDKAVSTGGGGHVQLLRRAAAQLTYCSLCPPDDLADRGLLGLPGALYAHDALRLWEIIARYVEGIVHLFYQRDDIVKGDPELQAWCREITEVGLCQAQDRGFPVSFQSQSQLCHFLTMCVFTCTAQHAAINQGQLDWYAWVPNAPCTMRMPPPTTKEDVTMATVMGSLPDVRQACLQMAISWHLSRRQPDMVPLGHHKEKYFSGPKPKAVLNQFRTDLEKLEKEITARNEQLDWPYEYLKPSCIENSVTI
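Purified human 12hLO at 150 nM in 25 mM Hepes, 0.01% Triton X-100, pH 7.0, preincubated 15 min at room temperature with compound. Reaction started with 40 uM arachidonic acid, 30 min at room temperature. Hydroperoxide measured by Fe-xylenol orange, 573/405 nm absorbance ratio.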
* hit, by the source's call; ? = inconclusive; · = not tested or not shown; [ ] = dose if it differs, or a comment. This is a sample that favours compounds with a hit; in the whole collection about 1.4% have one here. Unless noted, calls come from the whole dose curve; as a rule, active = well fitted curve in the direction sought with a large enough effect; inconclusive = small, poorly fitted or top-dose-only effect, or another doubt; inactive = no such curve, though single readings can be large; an effect the other way counts as inactive or inconclusive.

SMILES	PINK1 expr mod	Mm-Cpn inhibitor	p53 reactivation	ASM inhibitor	CCT modulator	ALOX12 inh
O=S(=O)(Nc1nc2ccccc2nc1N1CCc2ccccc2C1)c1ccc(Br)cc1	?	-2.6%	?	84.0%	0.9	-4.8%
O=C(O)c1cccc2cccc(-c3c4ccc(=O)c(O)c-4oc4c(O)c(O)ccc34)c12	-0.3%	·	·	-25.4%	0.7	6.31µM*
O=[N+]([O-])c1cc(Br)cc(C=Nc2ccc3c(c2)OCO3)c1O	0.1%	0.6%	1.8%	-2.5%	-0.1	35.5µM*
COc1ccccc1-n1c(SCC(=O)NCC2CCCO2)nc2c([nH]c3ccccc32)c1=O (configuration not stated)	1.1%	-2.7%	-20.1%	0.2%	-0.4	35.5µM*
Cc1cc(C)c2c(=O)cc(C(=O)N(Cc3ccco3)C3CCS(=O)(=O)C3)oc2c1 (configuration not stated)	·	·	·	·	·	8.0%
CCCCNC(=S)N/N=C/c1ccccc1F	0.5%	-0.2%	10.8%	-0.9%	-2.8	?
COc1ccc(CCNC(=S)NCCc2c[nH]c3ccccc23)cc1	-1.0%	2.1%	2.2%	-6.0%	-0.8	44.7µM*
Clc1ccc(-c2nnc(CSc3nnc4ccccn34)o2)cc1	·	·	·	·	·	-1.4%
O=C1CCC(C(=O)Nc2cccc(S(=O)(=O)Nc3ccccc3F)c2)=NN1	-2.4%	-1.1%	-3.0%	-2.2%	-1.1	31.6µM*
Cc1ccc(Cl)cc1N1CCN(C(=S)NCCc2ccccc2)CC1	6.8%	-4.1%	1.4%	-6.3%	0.0	35.5µM*
CC(C)COc1ccc(-c2nn(-c3ccccc3)cc2/C=C2/SC(=S)N(CC(=O)O)C2=O)cc1	0.9%	-2.0%	·	-11.8%	-0.7	44.7µM*
O=S(=O)(c1ccc(Cl)c(C(F)(F)F)c1)N1CCN(CC(O)COCC2CCCO2)CC1 (configuration not stated)	2.9%	-0.4%	-6.8%	0.1%	-11.3	0.562µM*
COc1ccccc1N1CSC2=C(C#N)C(c3ccc(SC)cc3)CC(=O)N2C1 (configuration not stated)	0.4%	-3.3%	-0.3%	-4.2%	-0.5	11.2µM*
CN(C(=O)CCc1ncc(-c2ccccc2)o1)C1CC1	·	·	·	·	·	24.6%
CN(C)c1ccc(C2/C(=C(/O)c3ccc(Br)cc3)C(=O)C(=O)N2C)cc1 (configuration not stated)	1.4%	-3.0%	-6.7%	4.9%	-2.3	5.62µM*
COc1ccc(CNC(=O)CN(C(=O)c2csnn2)c2ccc(C(C)=O)cc2)cc1	1.4%	1.0%	16.2%	0.1%	-39.5*	5.6%
CC(C)C[C@H]1CNC(=S)N1C[C@H]1CCCN1C[C@H](Cc1ccc(O)cc1)N1C[C@H](Cc2ccc(O)cc2)N(CCc2ccccc2)C1=S	-0.9%	·	·	·	0.3	44.7µM*
N#Cc1cn(CC(=O)Nc2cc(F)ccc2F)c2ccccc12	·	·	·	·	·	-14.5%
COC(=O)c1c(C)[nH]c(C(=O)C(C)Nc2ccc(OC)cc2OC)c1C (configuration not stated)	·	·	·	·	·	-3.6%
Cn1c(/C(C#N)=C(\O)c2cccc(F)c2)nc2ccccc21	2.8%	1.8%	6.4%	-0.9%	-1.4	12.6%
COc1cc(CC(=O)NC2CCCCCCC2)cc(OC)c1OC	·	·	·	·	·	8.4%
CC(C)c1ccc(NC(=S)NCCc2c[nH]c3ccccc23)cc1	21.2%	1.0%	?	-9.1%	-1.4	35.5µM*
S=C(Nc1cccc(Cl)c1)N(Cc1ccccc1)Cc1ccccc1	·	·	·	·	·	-26.6%
CC(=O)c1ccc(OCCCC(=O)NC2CCCCC2C)cc1 (configuration not stated)	-0.7%	-0.6%	-4.4%	22.7%	1.0	-2.9%
COc1ccc(C(=O)N2CCN(C3CCCCC3)CC2)cc1OC	3.8%	0.3%	·	14.3%	-0.5	0.631µM*
SMILES	PINK1 expr mod	Mm-Cpn inhibitor	p53 reactivation	ASM inhibitor	CCT modulator	ALOX12 inh
COc1ccc(N=C2NC(=O)/C(=C\C=C\c3ccco3)S2)cc1	4.5%	-0.2%	6.4%	-19.5%	-3.2	?
O=C(NCCc1c[nH]c2ccccc12)C(=O)c1c[nH]c2ccccc12	0.9%	2.3%	8.7%	3.8%	-86.6*	0.0%
COc1cccc(C(=O)N2CCC(C(=O)c3ccc4c(c3)OCCO4)CC2)c1OC	·	·	·	·	·	-3.3%
Cc1ccsc1C(=O)N1CCC2(CC1)NC(=O)N(c1cccc(Cl)c1)N2	·	·	·	·	·	1.26µM*
COc1ccc(OC)c(NC(=O)COC(=O)c2sccc2C)c1	·	·	·	·	·	1.5%
COc1ccc(N(CC(=O)NCC2CCCO2)S(=O)(=O)c2c(C)noc2C)cc1 (configuration not stated)	?	1.4%	4.9%	4.4%	-65.0*	-28.6%
FC(F)(F)c1cccc(-n2cccc2/C=N/n2cnnc2)c1	3.8%[38.3 µM]	-3.0%	-5.2%	4.7%	-1.8	14.1µM*
Nc1nccnc1C(=O)NCC(=O)OCc1ccccc1	·	·	·	·	·	-5.4%
CCc1c(C(=O)N(C)Cc2nc3ccsc3c(=O)[nH]2)cnn1-c1cccc(Cl)c1	·	·	·	·	·	3.3%
O=[N+]([O-])c1cc(Cl)c(O)c2ncccc12	4.6%	3.4%	?	-2.3%	-0.9	5.62µM*
Cc1ccccc1[C@H]1C[C@@H](O)[C@@H](O)[C@@H]1NC(=O)c1nc2ccccc2s1	·	·	·	·	·	44.7µM*
Cc1ccc(NC(=O)c2ccccc2NS(=O)(=O)c2ccc(F)cc2)cc1S(=O)(=O)N1CCCCC1	11.2µM*	-5.1%	-8.4%	17.2%	1.6	-4.7%
COc1ccc(-c2c(C)c3cc(OS(=O)(=O)c4ccc(Cl)cc4)ccc3oc2=O)cc1	·	·	·	·	·	34.0%
CCOc1ccc(-c2nnc(SCc3nc4ccccc4o3)o2)cc1	·	·	·	·	·	-0.5%
COc1ccc(-c2ccc(CN3C(C)C(=O)N(Cc4cn(Cc5ccco5)nn4)CCS3(=O)=O)cc2)cc1 (configuration not stated)	-1.2%	·	·	·	0.8	?
CCCc1noc(-c2ccn3c(CNC(=O)Cc4ccccc4Cl)nnc3c2)n1	·	·	·	·	·	44.7µM*
Cc1ccc(S(=O)(=O)Nc2nc(C)c(NC(=O)Nc3ccc(Cl)cc3Cl)s2)cc1	0.9%	0.9%	-2.5%	-18.4%	-2.0	2µM*
CN(Cc1ccccc1)c1cc2c(c3c1ccn3C)C1CCC2C1 (configuration not stated)	12.1%	·	·	·	-1.2	?
Cc1ccc(-c2nnn(CC(=O)N(CCN3CCOCC3)C(C(=O)NC(C)(C)C)c3ccco3)n2)cc1 (configuration not stated)	-0.1%	-1.6%	8.1%	-0.5%	-63.3*	5.2%
Cc1c(C(=O)Nc2nc3ccccc3[nH]2)oc2ccccc12	12.4%	0.4%	?	-0.9%	-2.0	-12.6%
CC(C)(C)c1ccc(C(=O)NCCC(=O)NC2CCCCCC2)cc1	·	·	·	·	·	-1.3%
CCc1ccc(/C=C2\SC(=S)N(CCCC(=O)NCCCN3CCOCC3)C2=O)cc1	6.0%	·	·	·	1.8	-31.6%
COC(=O)c1ccccc1NC(=S)NC(=O)c1ccccc1	1.8%	0.5%	5.1%	5.9%	-3.8	?
CCOC(=O)N1CCN(C(=O)CNC(=O)c2ccc(Br)o2)CC1	-0.1%	-1.8%	4.2%	0.1%	-53.4*	20.3%
Cc1cccc(C)c1OCc1n[nH]c(=S)o1	1.7%	-2.6%	6.9%	1.7%	-0.3	44.7µM*
